Source: PubChem BioAssay
Many of the other results were omitted from the sample, so hits are more common in it than they were.
Dicer inh: inhibitors of Dicer pre-microRNA processing, primary screen, biochemical, cat-ELCCA, chemiluminescence | Endoribonuclease Dicer (Homo sapiens), Q9UPY3 | cat-ELCCA pre-miR-21 Dicer processing; active compounds read high | z-score at 25 µM | hit rate 6% among 47,000 | AID 1347074, 2019; in the data active = z-score above about 3, passing the limit was not always enough;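 note: higher signal means more uncleaved substrate so more Dicer inhibition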
A number is an active result; 0 = inactive.

SMILES	Dicer inh
C(=C\c1nc2ccccc2o1)/c1ccccc1	0
COc1ccc(/C(C)=N/OC(=O)c2c(-c3ccccc3Cl)noc2C)cc1CN1CCOCC1	0
Cc1[nH]nc(SCC(=O)O)c1[N+](=O)[O-]	0
CCOC(=O)c1ccc(N)cc1	0
OC1(c2ccc(Cl)cc2)CCN(Cc2cn[nH]c2-c2ccccc2)CC1	0
O=C(NC(=O)c1cnn2c(C(F)(F)F)cc(C(F)(F)F)nc12)Nc1ccc(Cl)cc1	0
O=C1CCC(=O)N1CNc1cc(Cl)c(Cl)cc1Cl	0
O=C(O)C(c1ccccc1)n1cccc1 (stereo unspecified)	0
CCOc1cccc(=O)c2c(C)n(CC(=O)c3ccccc3)c(C)c12	0
CC(C)(C)NCc1nc(-c2ccccc2)no1	0
Cc1ccccc1OC1CCS(=O)(=O)C1 (stereo unspecified)	0
Clc1cccc(CNCc2ccc3c(c2)OCO3)c1	0
Cc1ccc(N2C(=O)C3CN=NC3(C)C2=O)cc1 (stereo unspecified)	0
Cc1ccc(C(=O)O)c2c1N[C@H](c1cccc(Cl)c1)C1CC=CC21 (stereo partly specified)	0
O=c1cc(C(F)(F)F)nc(SCc2c(F)cccc2Cl)[nH]1	0
CCOC(=O)c1oc2ccccc2c1CO	0
NC(=O)c1sc(-c2ccccc2)cc1NS(=O)(=O)c1ccc(F)cc1	0
CCN(CCS(=O)(=O)c1ccccc1)S(=O)(=O)c1ccc(Cl)cc1	0
Cc1cc(NCCc2ccc(Cl)cc2)c2nncn2n1	0
Cn1nc(-c2ccccc2)cc1NS(=O)(=O)c1ccc(C(F)(F)F)cc1	0
CC(=O)[C@@]1(O)CCC2C3CC[C@@]4(C)CC(=O)CCC4(C)C3C(=O)CC21C (stereo partly specified)	0
Cc1ccc(-c2nc3sc(C)c(C)c3c(=O)o2)cc1	0
CCCOC(=O)CSc1[nH]c(=O)cc(C)c1C#N	0
c1ccc2[nH]c(C3CCCCC3)nc2c1	0
CCn1c2ccccc2c2cc(C3C(C(=O)OCC4CCCO4)=C(C)NC4=C3C(=O)CCC4)ccc21 (stereo unspecified)	0
SMILES	Dicer inh
CCN(CC)C(=O)c1sc(NC(=O)c2cc(-c3ccc(C)o3)nc3ccccc23)c(C(N)=O)c1C	0
N/C(=N\C(=S)Nc1ccc(Cl)c(Cl)c1)c1ccccc1	5.4
Cc1cc(C)c(S(=O)(=O)Nc2ccc(O)cc2)c(C)c1	0
OC(CN1C=CC(C(F)(F)F)=NCC1)C(F)(F)F (stereo unspecified)	0
O=S(=O)(NNc1nccc(-c2cccnc2)n1)c1cccc(C(F)(F)F)c1	0
CCCCc1ccc(N=CNO)c(C)c1	4.02
Oc1ccc2ccccc2c1N=Nc1ccccc1F	0
CC1(C)CC(=O)C2=C(C1)Nc1nonc1NC2c1ccc2c(c1)OCO2 (stereo unspecified)	0
C/C(=N\N=C(N)N)c1ccc(Br)cc1	0
Cc1c2c(=O)n(-c3nc4ccccc4s3)[nH]c2cc(=O)n1Cc1ccc(C(=O)O)cc1	27
COc1cccc(N2CC(=O)N(NC(=O)Nc3cccc(Cl)c3)CC2=O)c1	0
N#C/C(=N\Nc1ccc(F)cc1F)C(=O)C1CC1	0
COc1cccc(/C=N/NC(=O)C2CCCN(C(=S)NNC3CC4C=CC3C4)CC2)c1O (stereo unspecified)	3.7
CCCSc1[nH]c2cc(OC)c(OC)cc2c1[N+](=O)[O-]	0
Cc1cc(C)cc(OCCCCc2c(C)n[nH]c2C)c1	0
O=c1c(Oc2ccccc2Br)c(C(F)(F)F)oc2cc(O)ccc12	0
Cc1cc(=O)n(-c2nc3ccccc3[nH]2)[nH]1	4.3
CCCOc1ccc(C2c3c(oc4cc(C)c(C)cc4c3=O)C(=O)N2c2nccs2)cc1 (stereo unspecified)	0
COC(=O)C1=NNC(C(=O)OC)=C2COCOCC12 (stereo unspecified)	0
O=S(=O)(c1ccc(Br)cc1)N1CCN(C/C=C/c2ccccc2)CC1	0
CC(C)(C)OC(=O)C(Cc1ccccc1)NC(=O)CNC(=O)OCc1ccccc1 (stereo unspecified)	0
COc1cc2c(cc1OC)CN(C(=O)c1ccco1)CC2	5
Cc1nn2cc(C#N)c(-c3ccccc3)nc2c1-c1ccccc1	0
COc1ccc(CCNC(=S)NN)cc1OC	0
CC(C)(C)CC(C)(C)NC(=O)C(Sc1ccccc1N)c1ccccc1 (stereo unspecified)	0
SMILES	Dicer inh
CC1=C(C(=O)Nc2cccc(F)c2)C(c2ccsc2)C2=C(CC(C)(C)CC2=O)N1 (stereo unspecified)	3.7
COc1cccc(CNCCO)c1OCc1ccccc1F	0
Cc1cc(C)c(NC(=O)C(C)Sc2nc3c(c(=O)n(C)c(=O)n3C)n2C)c(C)c1 (stereo unspecified)	0
Cc1cc(NC(=S)NN)ccc1Br	4.1
Nc1ccc(-c2nc3c(Cl)cccc3[nH]2)cc1	0
CC(C)CNC(=O)N1c2ccccc2Sc2ccccc21	0
CCOC(=O)c1nnn2c1nc(N/N=C/c1ccncc1)c1ccccc12	0
S=C(NCCc1ccccc1)N/N=C/c1c(-c2ccc(Cl)cc2)[nH]c2ccccc12	3.7
O=C(O)c1cccc2c1NC(c1ccc(Br)cc1)C1CC=CC21 (stereo unspecified)	0
COc1ccc(CN2CCN(Cc3cc(Br)ccc3O)CC2)c(OC)c1	4.5
Oc1c(C(c2ccncc2)N2CCOCC2)cc(Cl)c2cccnc12 (stereo unspecified)	0
COc1ccc(CN2C(=O)c3oc4ccc(Cl)cc4c(=O)c3C2c2ccc(O)cc2)cc1 (stereo unspecified)	0
C=CCOc1ccc(/C(O)=C2/C(=O)C(=O)N(CCOC)C23C(=O)N(CC)c2ccccc23)cc1C (stereo unspecified)	6
Cc1cc(C)c2c(N)c(C(=O)NN)sc2n1	0
Cc1cc(C)cc(CC2CC(=O)N(c3ccccc3)C2=O)c1 (stereo unspecified)	0
CC(C)OC(=O)c1cccc(C(=O)Oc2ccc(Br)cc2)n1	4.4
O=C1CC(c2ccc(Cl)cc2)c2cc3c(cc2N1)OCO3 (stereo unspecified)	3.6
CN(C)c1ccc(-c2nc3n(n2)C(c2cccnc2)C2=C(CC(C)(C)CC2=O)N3)cc1 (stereo unspecified)	0
CCc1ccc(CNc2nc3ccccc3n2C)cc1	3.4
CCOC(=O)CCc1c(C(=O)OCC)[nH]c2ccccc12	0
Cc1ccsc1CNC(=O)Nc1ccc(OCc2ccccc2)cc1	0
COc1ccc2c(c1)[C@@H]1C=CC[C@@H]1[C@H](c1ccc(C(=O)O)cc1)N2	4.2
COC(=O)c1sccc1-c1ccc(/C(C)=N\NC(=S)Nc2ccc(Cl)cc2Cl)o1	0
COC(=O)C1=C(C)NC2=C(C(=O)CCC2)C1c1cccc(Br)c1 (stereo unspecified)	0
O=C(O)CCC(Nc1ncnc2ccccc12)C(=O)O (stereo unspecified)	0
SMILES	Dicer inh
CCCCOC(=O)C1=C(C)NC2=C(C(=O)CC(C)(C)C2)C1c1cccc(O)c1 (stereo unspecified)	0
O=[N+]([O-])c1cc(Cl)ccc1S(=O)(=O)c1ccc(Cl)cc1	0
Cc1ccc(-c2cc(O)cc3sc(=O)oc23)cc1C	6.6
O=C1CCCC/C1=C\Nc1ccccc1	4.28
CC1CCC2C(=O)N(c3cccc(O)c3)C(=O)C2C1 (stereo unspecified)	0
C=CCN(CC=C)Cc1c(C)[nH]c2ccc(Br)cc2c1=O	0
Cc1cc(C)c(C#N)c(Nc2ccc(-c3ccccc3)cc2)n1	0
CCOC(=O)CC1=Nn2c(nnc2-c2ccc(C)cc2)SC1	0
CC1=C(C(=O)Nc2nc3ccccc3s2)C(c2cccc(Br)c2)C2=C(CCCC2=O)N1 (stereo unspecified)	3.2
